Only some compounds are listed: those with a hit (about 7.2% of all), similar ones and a draw of the others.
MARV entry inh: blocks Marburg virus binding to or entry into cells | AID 540276 | Marburg virus pseudotyped entry inhibition, cell reporter | Potency, µM (top dose mostly 37.8 µM), for the others: top-dose activity change, negative = inhibition, usual class: inhibitors | 1.8% of 300,000 active; calls by dose curve; tested in HEK293 cells; also: % is scaled to controls: 0 for no effect and ±100 for the full control effect
Sm TGR inh: blocks Schistosoma mansoni thioredoxin glutathione reductase. Q962Y6. purified TGR, DTNB reduction, TNB absorbance 405 nm. Potency, µM (top dose mostly 114 µM), without a hit: at the top dose activity change, negative = inhibition, hits mostly inhibitors. 3% of 360,000 active. AID 485364; also: % is scaled to controls: 0 for no effect and ±100 for the full control effect; nearly all actives have a fitted effect of over 60% in size
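Kinetic colorimetric format: TGR-catalysed, NADPH-driven DTNB reduction monitored via TNB absorbance. Enzyme dispensed at 20 nM; compound exposure 15 min at room temperature before reaction start.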
HCV inhibitor: HCV inhibition. Huh7.5.1 HCVcc-Cre infection, luciferase reporter, 44 h. 3.4% of 340,000 active. Potency, µM (doses to about 41.8 µM), for the others: top-dose activity change, negative = inhibition, actives largely listed as inhibitors; also: % is scaled to controls: 0 for no effect and ±100 for the full control effect
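Antiviral activity was scored by luciferase reporter output from cells infected with HCVcc-Cre (~0.5 moi) in presence of compound, 44 h infection period, cells seeded 1,000/well 4 h prior.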
Lassa entry inh: blocks Lassa virus binding to or entry into cells | Lassa virus pseudotype entry inhibition, cell reporter | Potency, µM (doses to about 37.9 µM), for the others: at the highest dose activity change, negative = inhibition, most hits filed as inhibitors | 1.2% of 300,000 active; calls by dose curve; tested in HEK293 cells; also: % is scaled to controls: 0 for no effect and ±100 for the full control effect; nearly all actives have a fitted effect of over 50% in size
FMDV antiviral: blocks foot and mouth disease virus; FMDV antiviral cell-based qHTS; 1.2% of 410,000 active; Potency, µM (series often up to 57.9 µM), inactives show at the highest dose activity change, negative = inhibition, hits mostly inhibitors; calls by dose curve; tested in HEK293T cells; also: read-out not given here; % is scaled to controls: 0 for no effect and ±100 for the full control effect; nearly all actives have a fitted effect of over 45% in size
RE007 growth inh: less growth of the S. pombe RE007 Vpr strain | 0.21% of 360,000 active | Potency, µM (top dose mostly 92.2 µM), without a hit: at the highest dose activity change, negative = less growth, usual class: inhibitors | S. pombe RE007 Vpr strain, BacTiter-Glo ATP luminescence, 24 h | AID 651644; active = well fitted falling curve with a large enough effect; inconclusive = small, poorly fitted or top-dose-only effect; inactive = no such curve, though single readings can be large or run the other way; also: % is scaled to controls: 0 for no effect and ±100 for the full control effect; nearly all actives have a fitted effect of over 50% in size
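Fission yeast strain RE007, carrying one chromosomally integrated HIV-1 vpr copy, was seeded at OD 0.01 in PMG+AL medium with 23 nL pinned compound. After 24 h at 30 °C and 99% humidity, viability was read by BacTiter-Glo luminescence.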
HCV inh confirm: HCV inhibition, cherry-pick confirmation | shares compounds with HCV inhibitor | HCVcc-Cre infectious virus cell assay, luciferase, inhibition | Potency, µM (doses to about 41.8 µM), without a hit: top-dose activity, negative = inhibition, hits mostly inhibitors | 78% of 640 active | AID 720575; also: nearly all actives have a fitted effect of over 80% in size
HCV cytotox: host cell cytotoxicity counter-screen for HCV inhibitors | 22% of 640 active | shares compounds with HCV inhibitor | Potency, µM (highest dose often 41.8 µM), without a hit: top-dose activity change, negative = cytotoxicity, most hits filed as inhibitors | HCV host cell line cytotoxicity counterscreen;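 also: 44 h compound exposure; % is scaled to controls: 0 for no effect and ±100 for the full control effect; nearly all actives have a fitted effect of over 55% in size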
Active calls of the source: *; ? = inconclusive; . = no result given; [ ] = remark or other dose. Unless noted, calls follow the shape of the dose curve; as a rule, active = well fitted curve in the direction sought with a large enough effect; inconclusive = small, poorly fitted or top-dose-only effect, or another doubt; inactive = no such curve, though single readings can be large; an effect the other way counts as inactive or inconclusive. Potency is read from the fitted curve at half-maximal effect.

SMILES	MARV entry inh	Sm TGR inh	HCV inhibitor	Lassa entry inh	FMDV antiviral	RE007 growth inh	HCV inh confirm	HCV cytotox
COc1ccccc1C1C=C(c2ccc(F)cc2)Nc2nc(-c3ccc(Cl)cc3)nn21 (stereo unspecified)	?	-4.0%	.	-15.2%[46.1 µM]	?	.	.	.
CCOc1ccc(C(C)=O)cc1COc1ccc(-n2cnnn2)cc1	2.0%	?	2.82µM*	-9.2%	0.0%	-7.6%	0.315µM*	-21.9%
CC(=O)N1CCCc2cc(S(=O)(=O)N3CCCC(C(=O)NC(C)C)C3)ccc21 (stereo unspecified)	.	2.1%	.	8.0%[46.1 µM]	-25.5%	.	.	.
COCCCNC(=O)c1cnn(-c2ccc(F)cc2F)c1C1CCNCC1	.	34.9%	.	?	3.7%	.	.	.
O=C(NC1CCCc2ccccc21)C1CCN(c2c3c(nc4ncnn24)CCC3)CC1 (stereo unspecified)	?	-11.1%	-5.4%	-13.8%	-28.0%	2.3%	.	.
O=C(Cc1csc(Nc2nc(=S)[nH]c3ccccc23)n1)N1CCN(c2cccc(C(F)(F)F)c2)CC1	22.5%[46.1 µM]	7.6%	5.62µM*	.	?	-13.3%	12.5µM*	12.5µM*
COc1ccc(OC)c(-c2cc(C(=O)NCc3ccco3)no2)c1	-2.6%	-12.1%	?	-8.5%	0.0%	8.0%	28µM*	-14.4%
CCOC(=O)c1ccccc1NC(=O)CSc1cn(CC(=O)N2CCCCCC2)c2ccccc12	.	-2.7%	.	-15.6%[46.1 µM]	-20.5%	.	.	.
CC(C)NC(=O)N(C)C[C@@H]1Oc2cc(Br)ccc2S(=O)(=O)N([C@@H](C)CO)C[C@H]1C	.	.	.	.	14.0%	-0.7%	.	.
CCCc1ccc(C2C3=C(CC(C)(C)CC3=O)NC3=C2C(=O)c2ccccc23)cc1 (stereo unspecified)	?	-28.4%	2.24µM*	?	-8.3%	-3.7%	11.2µM*	?
OC(c1cc(-c2ccc(C(F)(F)F)cc2)nc(C(F)(F)F)c1)C1CCCCN1 (stereo unspecified)	.	1.3%	5.01µM*	.	?	.	14.1µM*	?
CNc1nc2cc([N+](=O)[O-])c([N+](=O)[O-])cc2nc1NC	7.94µM*	-3.4%	?	-28.1%	?	4.7%	19.9µM*	?
COC(=O)C[C@]1(C(=O)OC)CN(C#N)N(c2ccc(Cl)cc2)C12c1ccccc1-c1ccccc12	?	-33.5%	5.62µM*	3.16µM*	4.47µM*	18.2%	3.15µM*	7.91µM*
CN(C)C(=O)c1nc2ccccc2s1	?	-0.9%	8.2%	?	31.1%	9.1%	.	.
CC(C)(O)C#Cc1ccc([C@@H]2C[C@H]3CN(c4ccccc4)C(=O)[C@]34CCCN24)s1	?	-34.7%[57.1 µM]	?	?	-18.1%	6.0%	7.05µM*	-82.6%
O=C(O)c1c(Cl)c(Cl)c(Cl)c(Cl)c1-c1c2cc(I)c(=O)c(I)c-2oc2c(I)c(O)c(I)cc12	46.6%	.	.	?	.	.	.	.
CCC(CO)Oc1cc(NCc2ccccc2F)c2ncn(C(C)C)c2c1 (stereo unspecified)	.	?	?	.	-4.1%	-4.3%	.	.
COc1ccc(C(=O)Nc2sc3c(c2C(N)=O)CCCC3)cc1OC	.	.	.	.	16.5%	.	.	.
C=C(C)C(=O)/C=C/CCC/C=C/C(=O)OCC	7.0%[14.2 µM]	.	.	.	.	.	.	.
CCOc1ccc(Cn2ccnc2)cc1[N+](=O)[O-]	?	-2.5%	3.2%	-5.9%	1.4%	-7.0%	.	.
CCc1ccc2[nH]c(=O)c(CN(Cc3ccccc3OC)Cc3nnnn3Cc3ccco3)cc2c1	?	?	8.91µM*	?	?	0.1%	25µM*	44.5%

Assay outcomes (PubChem BioAssay)
